Compound activity (PubChem)
KB-3-1 cytotox = KB-3-1 parental cell cytotoxicity; KB-3-1 viability, CellTiter-Glo ATP luminescence, 72 h; Potency, µM (series often up to 46.1 µM), actives largely listed as cytotoxic; actives 1.4% (n = 400,000); AID 1347075; also: nearly all actives have a fitted effect of over 60% in size
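Viability of parental KB-3-1 cells, measured by CellTiter-Glo luminescence, followed a 72 h incubation at 37 °C with pinned compounds in phenol-red-free DMEM containing 10% FBS.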
SW480 rereplic = induces DNA re-replication in SW480 colon adenocarcinoma cells; SW480 DNA re-replication, Hoechst DNA content imaging, 48 h; Potency, µM (top dose mostly 46.1 µM), most hits filed as activators; actives 1.8% (n = 340,000); AID 624297; also: nearly all actives have a fitted effect of over 55% in size
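Compounds, transferred as 23 nL by pin tool, were incubated with cells for 48 hr; DNA content per nucleus was then quantified by Hoechst staining and fluorescence plate imaging.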
HT1080 IDH1KD tx = HT-1080 IDH1 knockdown cell toxicity (counter line) | HT-1080 IDH1 knockdown viability, ATP luminescence, 48 h | Potency, µM (titrated, usually from 46.1 µM), actives largely listed as cytotoxic | actives 2% (n = 360,000) | AID 686971
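Cytotoxicity counter-line: IDH1KD HT-1080, 48 h, CellTiter-Glo. Curves classed by r2, magnitude and activity.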
KB-V1 cytotox = KB-V1 MDR subline cytotoxicity; KB-V1 MDR cells viability, CellTiter-Glo, 72 h; Potency, µM (highest dose often 46.1 µM), most hits filed as cytotoxic; actives 3.4% (n = 400,000); AID 1347076; also: nearly all actives have a fitted effect of over 60% in size
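KB-V1 cells (P-gp-expressing MDR subline of KB-3-1) in phenol-red-free DMEM with 10% FBS were exposed to library compounds over a concentration series for 72 h at 37 degrees C. Viability read by CellTiter-Glo luminescence; concentration-effect curves fitted after normalization.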
HT1080NT lethal = kills 2HG-producing HT-1080-NT fibrosarcoma cells | HT-1080-NT fibrosarcoma viability, CellTiter-Glo ATP luminescence, 48 h | Potency, µM (top dose mostly 46.1 µM), actives largely listed as cytotoxic | actives 1.6% (n = 360,000);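 also: NT is the 2HG producing partner of a matched IDH1 knockdown line; nearly all actives have a fitted effect of over 55% in size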
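Read-out is CellTiter-Glo luminescence after 10 minutes at room temperature, following 48 hours' compound treatment of HT-1080-NT cells (750 cells/well, RPMI, 5% FBS, 37 degrees C).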
MCF10A rerep = induces DNA re-replication in MCF 10a normal breast cells; MCF 10A DNA re-replication, Hoechst nuclear intensity, 48 h; Potency, µM (highest dose often 46.1 µM), most hits filed as activators; actives 2.9% (n = 350,000); AID 624296; also: nearly all actives have a fitted effect of over 50% in size
Numbers stand for hits; - = inactive; ? = inconclusive; . = not tested or not shown; [ ] = dose if it differs, or a comment. Shown are actives, neighbours in structure and some others; about 7.9% of the full set was active somewhere. Calls follow the shape of the dose curve; as a rule, active = well fitted curve in the direction sought with a large enough effect; inconclusive = small, poorly fitted or top-dose-only effect, or another doubt; inactive = no such curve, though single readings can be large; an effect the other way counts as inactive or inconclusive.

SMILES	KB-3-1 cytotox	SW480 rereplic	HT1080 IDH1KD tx	KB-V1 cytotox	HT1080NT lethal	MCF10A rerep
N#CCC1c2ccccc2CCN1C(=O)Nc1cccc(Cl)c1 (stereo unspecified)	-	-	?	16.4µM	-	-
Cc1cccc(C(=O)NN(C)c2nc(-c3ccccc3)nnc2C(F)(F)F)c1	-	-	-	-	-	-[0.0737 µM]
NC(=O)c1sc2nc(-c3ccccc3)c3c(c2c1N)CCCC3	-	15µM	-	-	-	21µM
CC(C)(C)C1CCC(CN2C(Nc3ccccc3)=NC[C@@H]2Cc2ccccc2)CC1 (stereo partly specified)	?	?	-	18.4µM	-	-
S=C(NNc1ccc2ccccc2c1)NC1CCCCC1	?	?	-	?	-	4.6µM
O=C(Nc1ccc(F)cc1)c1cccc(NC(=O)C2C3CC4OC(=O)C2C4C3)c1 (stereo unspecified)	-	-	-	-	-	-
O=C(c1ccccc1)c1nc[nH]c1C(=O)Nc1ccccn1	-	-	-	-	-	-
C=C1C(=O)OC2C1CCC(C)=C1C(=O)C3OC3(C)C12 (stereo unspecified)	?	?	16µM	?	?	?
Cc1nn(C)c(C)c1NC(=O)COc1ccc(F)cc1Br	-	-	-	-	13µM	-
CN1CCN(NC(=O)c2c(-c3ccccc3)sc3ccccc23)CC1	-	-	-	-	-	-
CCOc1ccc(NC(=O)Cn2nnc(C(=O)Nc3ccc(OCC)cc3)c2N)cc1	-	.	.	-	.	.
C=C1C[C@@]23CCC4[C@@](C)(CCC[C@@]4(C)C(=O)OC)C2CC[C@]1(OC(C)=O)C3 (stereo partly specified)	-	-[9.22 µM]	-	-	-	?
CCn1c(SCC(=O)Nc2oc(-c3ccccc3)c(-c3ccccc3)c2C#N)nnc1-c1ccncc1	-	-	-	-	-	23µM
CCn1c(=O)c2ccccc2n2c(SCC(=O)N3CCc4ccccc4C3)nnc12	-	-	-	-	-	-
CCCCCCCCN1C(=O)[C@H](CC(=O)NCCc2ccccc2OC)C[C@@]2(C(=O)OCC)CCCC=C12	-	.	?	21µM	?	.
Cc1cccc(/C(N)=N/OC(=O)c2ccoc2C)c1	?	-	16µM	?	?	?
O=C(C[C@H]1C[C@H](C(=O)N2CCOCC2)[C@@]2(CCC3CCCC3)c3[nH]c4cc(-c5ccco5)ccc4c3CCN2C1=O)NCCc1ccccn1	?	?	?	?	21µM	?
O=C(Nc1nc2ccccc2[nH]1)C1CCN(C(=O)c2ccc(F)cc2)CC1	-	-	-	-	-	-
COc1ccc(S(=O)(=O)N2CCOCC2)cc1NC(=O)CNC(=O)c1cccs1	-	-	-	-	-	-
Cc1ccc(C)c(-n2c(-c3csc(C)c3)n[nH]c2=S)c1	-	?	10µM	18.4µM	?	-
O=C(NCc1ccccc1)c1cccc(COc2ccc3c(c2)CCC3)c1	-	-	-	16µM	-	-
Cc1cccc(C)c1NC(=O)CSc1nc(C)c(CC(=O)c2ccc(Br)cc2)c(C)c1C#N	?	-	-	?	-	16µM
COC(=O)[C@@]1(Cc2ccc(F)cc2)[C@H]2c3cc(C(=O)N4CCCC4)n(Cc4ccccc4)c3C[C@H]2CN1C(=O)c1ccccc1	?	.	?	-	?	.
CCN1CCS/C1=C\C=C\C1=[N+](CC)CCS1	-	-	5.2µM	-	4.6µM	?
Cc1cc(NCc2ccccc2)n2ncc(-c3ccccc3)c2n1	?	?	-	-	-	18µM
SMILES	KB-3-1 cytotox	SW480 rereplic	HT1080 IDH1KD tx	KB-V1 cytotox	HT1080NT lethal	MCF10A rerep
COc1ccccc1CNC(=O)CCC(=O)N1CC(C)Sc2ccccc21 (stereo unspecified)	-	-	-	-	-	-
CC(C)n1cc(/C=C/c2cc[n+](C)cc2)c2ccccc21	1.3µM	18.4µM	9.2µM	-	?	6.51µM
COCCNC(=O)CSc1ccccc1C(=O)NC1CCSc2ccccc21 (stereo unspecified)	-	-	-	-	-	-
Cc1ccc(S(=O)(=O)Oc2ccc3ccc(O)cc3c2)cc1	-	-	-	?	-	1.03µM
CC1(c2ccccn2)Nc2ccccc2-c2nc3ccccc3n21 (stereo unspecified)	-	-	-	16µM	-	-
Cn1ncc([N+](=O)[O-])c1C(=O)Nc1ccc(C2CCCCC2)cc1	-	11.6µM	-	-	-	-
